Source: PubChem BioAssay AID2599 (Sanford-Burnham Center for Chemical Genomics, 2010)
Among all 330,000 compounds or so, about 5,800 (1.8%) were called active.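 Rule for the calls: active = inhibition above about 50% at the single tested dose (limit read from the data); inactive = the rest.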 What follows is part of a selection rich in actives, with near analogues and random picks from the rest.

Target: Sentrin-specific protease 6 (Homo sapiens) (UniProt Q9GZR1)
Assay: inhibition of human SENP6 catalytic domain – biochemical, luminescence, uHTS, primary screen (AID 2599);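 note: plate controls were DMSO wells with enzyme for no effect and DMSO wells lacking enzyme for full effect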
Conditions: Recombinant SENP6 catalytic domain, aminoluciferin luminescence; at 10 µM; stronger effect = higher value

Sentrin-specific protease 6 (Homo sapiens), sequence (Q9GZR1 628-1112 limits assumed): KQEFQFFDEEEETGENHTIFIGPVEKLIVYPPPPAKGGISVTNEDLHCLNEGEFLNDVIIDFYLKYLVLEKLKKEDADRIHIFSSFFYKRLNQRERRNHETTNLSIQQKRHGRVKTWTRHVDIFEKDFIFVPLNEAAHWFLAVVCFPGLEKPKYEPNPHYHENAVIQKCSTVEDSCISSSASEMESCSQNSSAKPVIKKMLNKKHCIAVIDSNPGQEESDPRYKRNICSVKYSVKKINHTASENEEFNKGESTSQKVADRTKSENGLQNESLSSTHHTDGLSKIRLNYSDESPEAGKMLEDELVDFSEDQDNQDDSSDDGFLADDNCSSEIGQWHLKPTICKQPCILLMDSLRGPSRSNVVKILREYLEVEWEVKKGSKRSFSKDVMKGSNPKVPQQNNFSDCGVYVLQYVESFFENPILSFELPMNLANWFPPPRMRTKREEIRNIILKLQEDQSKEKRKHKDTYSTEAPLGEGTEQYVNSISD

inhibition, active:
COc1ccc(-c2cc3ccc(OCc4nn[nH]n4)cc3oc2=O)cc1 68.8%
Cc1cccc(/C(N)=N/OC(=O)c2ccccc2Cl)c1 86.2%
Cc1cccc(-c2noc(-c3ccc(F)cc3)n2)c1 94.2%
Nc1ncc(-c2cc3ccccc3oc2=O)s1 92.4%
COc1ccc(C(=O)Nc2ccc3c(c2)OCO3)cc1OC 80.8%
O=C(Nc1ccccc1)c1cc2ccccc2[nH]1 86.2%
O=[N+]([O-])c1ccc2oc(-c3cccc(O)c3)nc2c1 65.4%

inhibition, inactive:
Cc1cccc(-c2noc(CCC(=O)NC3CCCC3)n2)c1 -13.6%
CC1(C)C2CCC13CS(=O)(=O)NC3C2 (stereo not drawn) -8.89%
CCN1CCN(c2nc(Nc3cccc(F)c3)nc(N)c2[N+](=O)[O-])CC1 -5.24%
Cc1ccc(NC(=O)C2CC2)cc1S(=O)(=O)N1CCOCC1 -10.6%
CN1C(=O)/C(=N/OC(=O)c2ccccc2Br)c2ccccc21 20.2%
O=C(NCCN1CCCC(O)C1)c1cc(COc2c(F)cccc2F)on1 (stereo not drawn) 4.9%
C=CCC1(C#N)C(=S)NC(C)=C(C(=O)OCC)C1c1ccccc1 (stereo not drawn) -0.11%
O=C(CCC(=O)c1cccs1)Nc1nc2ccccc2s1 -6.28%
O=[N+]([O-])c1ccccc1SNc1ccccn1 -6.35%
CCc1nnc(NC(=O)CSc2nnnn2-c2cccc(C(C)=O)c2)s1 -12.9%
O=C(COC(=O)c1ccccn1)Nc1cccc2ccccc12 -9.05%
CNC(=O)c1cc2c(ccc3ccccc32)oc1=N 6.2%
Cc1cc2c(=O)n(C)c(SCC(=O)c3cc4ccccc4o3)nc2s1 15.6%
O=C(NC(=S)N1CCc2ccccc21)c1ccco1 7.02%
O=S(=O)(Cc1nnnn1-c1ccccc1)c1ccccc1 6.33%
C=CCC(NC(=O)Cc1ccccc1)C(=O)NCCC (stereo not drawn) -9.67%
COc1ccc(CCNC(=O)C(=O)NCC2OCCN2S(=O)(=O)c2cccs2)cc1OC (stereo not drawn) -6.36%
Cc1ccc(-n2[nH]c(C)c(/C=N/NC(=O)c3cccc([N+](=O)[O-])c3)c2=O)cc1C 27.4%
Cc1cc(C)nc(-n2nc(C)cc2NC(=O)c2ccc(F)cc2F)n1 6.48%
C/C(=N\NC(=O)c1ccccc1F)c1ccccn1 45%
C#CCOc1ccccc1/C=C1/C(=O)ON=C1C 9.07%
